Experimental data reported in PubChem BioAssay AID488862 (Broad Institute, 2010).
Among all 340,000 compounds or so, about 1,200 (0.35%) were called active. No stated cut-off is given here; in the data, active means inhibition above about 52%; inactive means the rest. The sample as a whole holds a higher share of actives than the screen did.

assay: inhibition of PrP 5' UTR reporter expression (AID 488862); conditions: cell-based PrP 5' UTR mRNA reporter, plate reader; hits give high values; concentration not given here; further: 0 = median of the neutral control wells

SMILES | inhibition
Cc1cc(NC(=O)/C=C/C(=O)N(CC(=O)NC2CCCC2)c2ccc(F)cc2)no1 | 53.2% (active)
COC(=O)N1CN(C(=O)OC)CN(C(=O)OC)C1 | -16.8% (inactive)
CCOc1ccc(C(=O)CCC(=O)NC2=NCCS2)cc1 | -27.4% (inactive)
CN(CCO)c1ccc(/C=N/Nc2nncc3ccccc23)cc1 | 79.8% (active)
Cc1ccccc1N1C(=O)C2ON(c3ccccc3)C(c3ccncc3)C2C1=O (stereo unspecified) | -40.3% (inactive)
O=C(c1ccc2c(c1)C(=O)N(Cc1ccncc1)C2=O)N1CCN(S(=O)(=O)c2ccc(OC(F)(F)F)cc2)CC1 | -12.7% (inactive)
CCCOc1ccccc1C1CC(=O)Nc2cc3c(cc21)OCO3 (stereo unspecified) | -21.5% (inactive)
Cc1ccc(N(C(=O)C(F)(F)F)C(C(=O)NC2CCCCC2)c2ccncc2)cc1C (stereo unspecified) | -20.4% (inactive)
CCCS(=O)(=O)N1CCN(C(=O)c2cccs2)CC1 | -11% (inactive)
O=C(CN1C(=O)c2ccccc2S1(=O)=O)N1CCc2ccccc21 | 62.6% (active)
Cn1c(SCC(=O)NC2CCCCC2)nnc1-c1cc2ccccc2o1 | -18.5% (inactive)
CCCOC(=O)c1[nH]c2c(c1C)C(=O)CC(c1cccs1)C2 (stereo unspecified) | 60.4% (active)
O=C(C1=C[C@H](c2coc3ccccc3c2=O)C[C@H](OCc2ccc(CO)cc2)O1)N1CCOCC1 | -9.97% (inactive)
Cc1cccc([C@@H]2[C@@H]3C(=O)N(Cc4ccccc4)C(=O)[C@@H]3[C@]3(C)C(=O)N(c4ccc(Br)cc4)C(=O)N23)c1 | -3.38% (inactive)
Cn1c(=S)sc2ccc3ccccc3c21 | -8.89% (inactive)
O=C(COC(=O)c1ccccc1C(=O)N1CCN(c2ccccc2)CC1)NCc1ccccc1 | -7.33% (inactive)
O=C1C(=O)N(c2ccccc2)C(c2ccccc2)C1c1ccccc1 (stereo unspecified) | -4.98% (inactive)
COc1ccc(C2=Nn3c(nnc3-c3ccccc3OC)SC2)cc1OC1CCCC1 | 63.8% (active)
CC(C)(C)c1ccc(OC2=CS(=O)(=O)c3ccccc32)cc1 | -61.3% (inactive)
COc1ccc(C23NCCN2C(=O)c2ccccc23)cc1 (stereo unspecified) | -5.86% (inactive)
O=C(c1cc2sccc2n1Cc1ccc(F)cc1)N1CCc2ccccc21 | -33% (inactive)
O=C(C1=C[C@H](c2ccc(C(F)(F)F)cc2)C[C@H](OCc2ccc(CO)cc2)O1)N1CCN(Cc2ccccc2)CC1 | -14.3% (inactive)
COc1ccc(NC(=O)c2cc3nc(-c4ccccc4)cc(C)n3n2)cc1OC | -26.9% (inactive)
C/C(CC(=O)Nc1ccc(C)cc1C)=N\NC(=O)C(C)C | -21% (inactive)

SMILES | inhibition
COc1cc(NS(=O)(=O)c2ccc(NC(=S)NC(=O)c3ccccc3)cc2)nc(OC)n1 | 1.17% (inactive)
Oc1ccc(N2CCN(C(=S)NCc3ccccc3)CC2)cc1 | 87.9% (active)
O=C(NCc1ccco1)c1ccc([N+](=O)[O-])cc1Cl | -16.6% (inactive)
CCOc1ccc(NC(=O)CCCCCN2C(=O)[C@@H]3Cc4ccccc4CN3C2=O)cc1 | -14.6% (inactive)
NC(=O)CC(NC(=O)Cc1ccc(Br)cc1)c1ccc(NC2CC3CCC2C3)c([N+](=O)[O-])c1 (stereo unspecified) | -22.9% (inactive)
CCC(C)(O)C(=O)OC1C(=O)OC2CC3C(C)=CC(=O)C(O)C3(C)C3C4(O)OCC23C1C(C)C4O (stereo unspecified) | 78.9% (active)
COc1ccccc1CNC(=O)CSc1nc(=O)n(Cc2ccncc2)c2c1CCC2 | 10.7% (inactive)
COc1cc2c(cc1OC)CN(C(=O)c1cc(=O)c3ccccc3o1)CC2 | -36.4% (inactive)
CCCCSCCCNC(=O)C1CCC(CNS(=O)(=O)c2ccc(NC(C)=O)cc2)CC1 (stereo unspecified) | -21.5% (inactive)
O=C(Nc1ccc(Br)cn1)C1CCN(S(=O)(=O)c2cccs2)CC1 | -7.76% (inactive)
Cc1cc(C)c(SCCc2ccncc2)c(C)c1 | -26.1% (inactive)
CC(C)c1csc(CN2CCC(CO)(Cc3ccccc3)CC2)n1 | -13.8% (inactive)
CCOC(=O)c1c(C)n(C)c2ccc(OC)c(NC(=O)CN3CCC4(CC3)OCCO4)c12 | -19% (inactive)
CC(=NCc1ccco1)c1c(C(F)(F)F)[nH]n(-c2nc3ccccc3s2)c1=O | 0.0675% (inactive)
COc1cccc2c1C(=O)c1c(O)c3c(c(O)c1C2=O)CC(O)(C(C)=NNC(=O)c1ccc(Cl)c(Cl)c1)CC3OC1CC(N)C(O)C(C)O1 (stereo unspecified) | 81% (active)
CC(=O)OC1C2(CC3N4C(=O)C5(CO)SSC4(CC31O)C(=O)N5C)OC(C)C(C)(C)C2=O (stereo unspecified) | 96.4% (active)
Cc1cc(O)c(C(=O)/C=C/c2c(F)c(F)c(F)c(F)c2F)c(=O)o1 | 8.81% (inactive)
COc1ccc(C(=O)Nc2ccccc2C(=O)N/N=C/c2ccc(O)c(OC)c2)cc1 | 80.5% (active)
O=C(c1cc2ccccc2o1)N1CCN(Cc2ccccc2)CC1 | -15% (inactive)
CC(C)(C)c1ccc(OC(=O)N2CCCCC2)cc1 | -72.8% (inactive)
COc1ccc2oc(C(=O)OCC(=O)N(CC(C)C)c3c(N)n(Cc4ccccc4)c(=O)[nH]c3=O)c(C)c2c1 | 4.93% (inactive)
Cc1ccc(-c2cn3cc(C)ccc3n2)cc1 | 85.2% (active)
CC1CCCN(C(=O)CN2C(=O)c3ccccc3S2(=O)=O)C1 (stereo unspecified) | -26.3% (inactive)
CC(C)(C)c1ccc(Oc2ccc(N)cc2)cc1 | 64.6% (active)

SMILES | inhibition
CC(=O)Nc1ccc(NC(=O)CSc2nnc(COc3ccccc3C)n2CC2CCCO2)cc1 (stereo unspecified) | -3.51% (inactive)
NC(=O)c1oc2ccccc2c1NC(=O)CS(=O)(=O)c1ccccc1 | 10.2% (inactive)
CC(=O)c1sc(NC(=O)CCN2C(=O)C3CC=CCC3C2=O)nc1-c1ccccc1 (stereo unspecified) | -19.1% (inactive)
CC(=O)N1CCc2cc(S(=O)(=O)Nc3ccccc3N3CCN(C)CC3)ccc21 | -36.7% (inactive)
N#Cc1nc(N)nc(N(c2ccccc2)c2ccccc2)n1 | -20.2% (inactive)
O=C(COc1cc(Cl)c(Cl)cc1Cl)NCCc1ccccn1 | -11.6% (inactive)
O=C(CCn1c(=O)oc2ccccc21)Nc1ccon1 | -14.3% (inactive)
C/C(=N\NC(=O)c1cc2c(s1)CCC(C)C2)c1cccnc1 (stereo unspecified) | 55.4% (active)
COc1cccc(/C=N\Nc2nncc(-c3ccccc3)n2)c1 | -63.5% (inactive)
Cn1c(Cc2cccs2)nnc1SCC(=O)Nc1ccccc1 | -26.4% (inactive)
CN=C1SC(C(=O)O)CC(=O)N1C (stereo unspecified) | -12.6% (inactive)
COc1ccccc1N1CCN(C(=O)c2cc(=O)c3cc(C)cc(C)c3o2)CC1 | 72.6% (active)
CN(NC(=O)c1ccccc1F)c1nc(C(F)(F)F)nc2ccccc12 | 61.9% (active)
CCOc1ccc(N/C=C/C(=O)c2cc(OC)c(OC)c(OC)c2)cc1 | -105% (inactive)
COc1cccc(NC(=O)N2CCCC2C(=O)NC2CCCCC2)c1 (stereo unspecified) | -31.7% (inactive)
COCC(C)n1c(C)cc(C(=O)CSc2cc(C)c3ccccc3n2)c1C (stereo unspecified) | -11.2% (inactive)
CC(C)CC(CC(C)C)=NNC(=O)c1ccc(CSc2nncn2C)cc1 | -20.2% (inactive)
O=c1c2ccccc2cnn1Cc1n[nH]c(=S)n1-c1ccccc1F | -33.3% (inactive)
CC(C)(C)c1ccc(/C=C2\SC(=O)N=C2N)cc1 | 36.2% (inactive)
CCOC(=O)N1CCN(C(=O)COCc2cc(-c3ccc4c(c3)OCO4)on2)CC1 | -11.7% (inactive)
CCC(=O)c1cn(CCOc2ccccc2OC)c2ccccc12 | -20.1% (inactive)
Cc1ccc(S(=O)(=O)Nc2nc3ccccc3s2)cc1[N+](=O)[O-] | 57.4% (active)
CCCNC(=O)C1CC(=O)N(c2ccc(OCC(=O)Nc3cccc(C)c3C)cc2)C1 (stereo unspecified) | -2.71% (inactive)
CCCCNCCS(=O)(=O)NCc1ccccc1 | -9.61% (inactive)

SMILES | inhibition
O=C(O)CCCCCNc1ncnc2ccc(Br)cc12 | 6.38% (inactive)
O=C1OCC2=C1C(c1ccc(Cl)cc1)c1cc3c(cc1O2)OCO3 (stereo unspecified) | 16.1% (inactive)
Clc1ccc2nc3c(c(-c4ccccc4)c2c1)CNCC3 | -16% (inactive)
CCCCn1c(N)c(N(CC(C)C)C(=O)c2cnc(C)cn2)c(=O)[nH]c1=O | -37.8% (inactive)
CC(NC(=O)c1cccc2ccccc12)c1ccc2c(c1)CCCC2 (stereo unspecified) | -15.9% (inactive)
Nc1ccc([N+](=O)[O-])cc1 | 3.7% (inactive)
CCOc1ccc(NC(=O)CCS(=O)(=O)c2cccc3nsnc23)cc1 | -15.9% (inactive)
C[C@]12CCC3C(CC[C@H]4[C@H](O)[C@H](O)CC[C@]34C)C1CCC2=O (stereo partly specified) | -23.5% (inactive)
Cc1noc(C)c1S(=O)(=O)Nc1ccc(C(=O)N2CCN(c3ccc(F)cc3)CC2)cc1 | 44.2% (inactive)
O=c1oc2ccccc2cc1-c1cn(-c2ccccc2)c(=S)[nH]1 | 65.9% (active)
CCOc1ccc(N/C=C/C(=O)c2ccccc2)cc1 | -1.68% (inactive)
COc1cc([N+](=O)[O-])ccc1NC(=S)N1CCN(c2ccccn2)CC1 | 60.8% (active)
COc1ccccc1N1CCN(C(=O)c2ccc(Cl)c(S(=O)(=O)N3CCCC3)c2)CC1 | -12.2% (inactive)
COC(=O)C1C(=O)c2c([nH]c(C(=O)OCCSC)c2C)CC1C (stereo unspecified) | -51.7% (inactive)
NC(N)=Nc1nc(-c2ccccc2)c2cc(Cl)ccc2n1 | -17.4% (inactive)
COc1ccc(-c2nc(-c3ccccc3)no2)c(OC)c1 | 66.6% (active)
CCOC(=O)c1cnc(-n2nc(C)cc2C)nc1NNc1cc(C)nc(-c2ccccc2)n1 | 33.9% (inactive)
CC(C)CC[n+]1ccn(C2=C([O-])c3ccccc3C(=O)/C2=N\S(=O)(=O)c2ccccc2)c1 | -17.3% (inactive)
CC(C)CN1CC(C)C(=O)N(c2ccccc2)C1=S (stereo unspecified) | -12.4% (inactive)
CCOc1ccc(CN(Cc2ccco2)C(c2cccs2)c2nnnn2C(C)(C)C)cc1 (stereo unspecified) | -13.3% (inactive)
CCCc1ccc(OCC(O)CN2CCN(CCO)CC2)cc1 (stereo unspecified) | -4.25% (inactive)
C/C(=N/NC(=O)CN1CCN(S(=O)(=O)c2ccc(Br)cc2)CC1)c1ccncc1 | -9.51% (inactive)
CCOc1ccc2sc(NS(=O)(=O)c3ccc(N)cc3)nc2c1 | -14.4% (inactive)
Cc1ccc2nc(-c3ccc(Br)cc3)cn2c1 | 71% (active)
